# Assay results as given in publication PMC12670160, “A drug-repurposing screen of FDA- and EMA-approved drugs identifies two NF-κB inhibitors active against eumycetoma” (Journal of Antimicrobial Chemotherapy, 2025).
# Where a name gives a salt, the structure may show the parent alone. Read-outs that look alike come from different tables or passages of the source. Hit rate of the full screen: of about 5,300 compounds, about 130 (2.5%) showed an effect of 50% or more. Many of the other results were omitted from the sample, so strong results are more common in it than they were.
# System: M. mycetomatis strain mm55
# Conditions: primary screen, metabolic activity vs growth control, 96 h, 2 µM, inhibitor
# [1] = Madurella mycetomatis metabolic activity at 2µM (%)
Structure (SMILES),% viability,% viability [1]
"CS(=O)(=O)c1ccc(Oc2cc(F)cc(C#N)c2)c2c1[C@H](O)C(F)(F)C2 [ONC0001118, pt2385]",47.48%,–
"C[N+]1(C)CCC(OC(=O)C(c2ccccc2)c2ccccc2)CC1 [ONC0003592, 4damp]",92.53%,–
"NC[C@H]1O[C@H](O[C@H]2[C@H](O[C@@H]3O[C@H](CO)[C@@H](O)[C@H]3O)[C@@H](O)[C@H](N)C[C@@H]2N)[C@H](N)[C@@H](O)[C@@H]1O [ONC0001104, ribostamycin sulfate]",39.68%,–
"c1ccc2c(c1)[I+]c1ccccc1-2 [ONC0002720, diphenyleneiodonium]",44.4%,–
"O=C(Nc1ccc(Cl)cc1)Nc1ccc(Cl)c(Cl)c1 [ONC0003407, triclocarban]",109.1%,–
"CC(=O)Nc1ccc(OCC(O)CNC(C)C)cc1 (stereo not drawn) [ONC0002176, practolol]",73.91%,–
"NC(=O)c1cc[n+](CC2=C(C(=O)O)N3C(=O)[C@@H](NC(=O)Cc4cccs4)[C@H]3SC2)cc1 [ONC0005624, cefalonium]",95.75%,–
"O=C1OC2(c3cc(I)c(O)c(I)c3Oc3c2cc(I)c(O)c3I)c2c(Cl)c(Cl)c(Cl)c(Cl)c21 [ONC0002798, rose bengal sodium salt]",–,83.07%
"CN1CCN(CCCN2c3ccccc3Sc3ccc(C(F)(F)F)cc32)CC1 [ONC0003239, trifluoperazine hydrochloride]",119.8%,–
"CC(C)(S)C(=O)N[C@@H](CS)C(=O)O [ONC0003276, bucillamine]",45.36%,–
"CC(C)=CCC/C(C)=C/CC/C(C)=C/CCC(O)OC/C=C(\C)CCC=C(C)C (stereo not drawn) [ONC0000430, geranylfarnesylacetate gefarnate]",66.04%,–
"c1ccc2sc(N3CCN(Cc4ccc5c(c4)OCO5)CC3)nc2c1 [ONC0000161, 214piperonylpiperazinylbenzothiazole]",77.89%,–
"c1ccc(-c2ccc(CNc3nc(-c4ccccn4)nnc3-c3ccccc3)cc2)cc1 [ONC0001674, ml228]",2.835%,–
"O=C(COc1ccc(C(=O)c2ccccc2)cc1)NC1CCN(Cc2ccccc2)CC1 [ONC0000156, adiporon]",92.46%,–
"C[C@@H]1CC2C3CCC4=CC(=O)C=C[C@]4(C)[C@@]3(F)[C@@H](O)C[C@]2(C)[C@@]1(O)C(=O)CO (stereo partly drawn) [ONC0000416, dexamethasone]",62.67%,–
"CCC(=O)NO [ONC0002308, zami633]",45.69%,–
"CC(=O)OCC1=C(C(=O)O)N2C(=O)[C@@H](N)[C@H]2SC1 [ONC0004514, 7aminocephalosporanic acid]",52.68%,–
"CC(=O)OCC(=O)[C@@]12OC(C)(C)O[C@@H]1CC1C3C[C@H](F)C4=CC(=O)C=C[C@]4(C)[C@@]3(F)[C@@H](O)C[C@@]12C (stereo partly drawn) [ONC0000518, fluocinonide]",69.32%,–
"COc1cc2c(Nc3ccc(Br)cc3F)ncnc2cc1OCC1CCN(C)CC1 [ONC0004515, vandetanib zd6474]",76.73%,–
"NCCC(=O)N[C@@H](Cc1cnc[nH]1)C(=O)O [ONC0002788, carnosine]",115.1%,–
"CC1C[C@H]2[C@@H]3CCC4=CC(=O)C=C[C@]4(C)[C@@]3(Cl)[C@@H](O)C[C@]2(C)[C@@]1(O)C(=O)CO (stereo partly drawn) [ONC0000301, beclomethasone]",73.26%,–
"O=c1ccc2c(OCCCCOc3ccccc3)c3ccoc3cc2o1 [ONC0000770, pap1]",62.21%,–
"Oc1c(Cl)cc(Cl)c2cccnc12 [ONC0002821, chloroxine]",92.76%,–
"O=c1[nH]c(=O)n([C@H]2C[C@H](O)[C@@H](CO)O2)cc1Br [ONC0001774, 5brdu]",105.2%,–
"CCNC(=O)N1CCN(CCCC(c2ccc(F)cc2)c2ccc(F)cc2)CC1 [ONC0003498, amperozidehcl]",32.95%,–
"O=c1[nH]cnc2c([C@@H]3N[C@H](CO)[C@@H](O)[C@H]3O)c[nH]c12 [ONC0001813, forodesine hydrochloride]",95.12%,–

Structure (SMILES),% viability,% viability [1]
"c1cnc2cc3c(cc2n1)C1CNCC3C1 [ONC0004813, varenicline tartrate]",83.4%,–
"NC[C@H]1O[C@H](O[C@H]2C(O[C@@H]3O[C@H](CO)[C@@H](O)[C@H]3O)[C@@H](O)[C@H](N)C[C@@H]2N)[C@H](N)[C@@H](O)[C@@H]1O (stereo partly drawn) [ONC0002301, ribostamycin sulfate]",111.7%,–
"O=C(CC1CC(c2ccc(F)cc2F)=NO1)N1CCOCC1 (stereo not drawn) [ONC0000237, cpsi1306]",89.07%,–
"CC(C)(C)NC(=O)N[C@H](C(=O)N1C[C@H]2[C@@H]([C@H]1C(=O)NC(CC1CCC1)C(=O)C(N)=O)C2(C)C)C(C)(C)C (stereo partly drawn) [ONC0001071, boceprevir]",43.8%,–
"O=CN1CCC(C(=O)NCCN2CCC(=C3c4ccccc4C=Cc4ccccc43)CC2)CC1 [ONC0001856, at1015]",84.57%,–
"CCCCCCCCCCCCOS(=O)(=O)O [ONC0002181, sodiumdodecylsulfate]",–,96.71%
"O=C(O)[C@@H](c1ccc(OCc2ccc3ccccc3n2)cc1)C1CCCC1 [ONC0005557, veliflapon]",76.74%,–
"COc1ccc(C[C@H](C)NC[C@@H](O)c2ccc(O)c(NC=O)c2)cc1 [ONC0001548, formoterol]",81.88%,–
"COC(=O)[C@H]1[C@@H](C)[C@@H](OC)C=CO[C@@]2(C)Oc3c(C)c(O)c4c(O)c(cc(O)c4c3C2=O)NC(=O)/C(C)=C\C=C/[C@@H](C)[C@@H](O)[C@@H](C)[C@H](O)[C@@H]1C [ONC0003453, rifamycin sv sodium salt]",53.39%,–
"CC1=CC(=C(c2ccc(N)cc2)c2ccc(N)cc2)C=CC1=N [ONC0002809, basic fuchsin]",79.53%,–
"CC[C@H](NC(C)C)[C@H](O)c1ccc(O)c2[nH]c(=O)ccc12 (racemic) [ONC0000846, procaterol]",72.96%,–
"CC(C)=CCC/C(C)=C/CC/C(C)=C/C=C/C(C)=C/C(=O)O [ONC0000885, peretinoin]",65.8%,–
"O=C(Nc1cnc(Cl)nc1)c1ccc(F)c(F)c1 [ONC0001921, ica069673]",29.87%,–
"Nc1nc(=O)n([C@H]2C[C@H](O)[C@@H](CO)O2)cc1Cl [ONC0003690, 5chloro2deoxycytidine]",55.79%,–
"Nc1nccc(/C=C/c2ccccc2)n1 [ONC0001621, tcn238]",73.65%,–
"COc1ccc(NS(=O)(=O)c2ccc(N=Nc3ccc(O)c(C(=O)O)c3)cc2)nn1 [ONC0003399, salazodine]",47.95%,–
"CC[C@]12CCCN3CCc4c(n(c5ccccc45)[C@@](O)(C(=O)OC)C1)[C@@H]32 [ONC0003425, vincamine]",89.22%,–
"CC(=O)OC1[C@@H](N2CC[N+](C)(C)CC2)C[C@H]2[C@@H]3CC[C@H]4C[C@H](OC(C)=O)[C@@H](N5CC[N+](C)(C)CC5)C[C@]4(C)[C@H]3CC[C@]12C (stereo partly drawn) [ONC0001992, pipecuronium]",103.5%,–
"CN1C2C[C@H](OC(=O)[C@H](CO)c3ccccc3)C[C@@H]1[C@@H](O)C2 [ONC0003283, anisodamine hydrobromide]",41.57%,–
"COc1ccc2[nH]c(C(=O)c3ccccc3)cc2c1 [ONC0001898, d64131]",78.99%,–
"C[C@]12CCC(=O)C=C1CCC1C2C(=O)C[C@@]2(C)C1CC[C@]2(O)C(=O)CO (stereo partly drawn) [ONC0005338, cortisone]",64.83%,–
"COCCn1c2c([n+](Cc3cnccn3)c1C)C(=O)c1ccccc1C2=O [ONC0001046, ym155]",83.36%,–
"CCOc1nc2cccc(C(=O)OC(C)OC(=O)OC3CCCCC3)c2n1Cc1ccc(-c2ccccc2-c2nnn[nH]2)cc1 (stereo not drawn) [ONC0004302, candesartan cilextil]",98.1%,–
"Nc1nonc1C(=NO)Nc1ccc(F)c(Cl)c1 [ONC0002386, ido5l]",106.2%,–
"Cc1cc(O)c2c(c1)C(=O)c1cccc(O)c1C2=O [ONC0005265, chrysophanic acid chrysophanol]",118.5%,–
